FBA Mtb inh = Mtb FBA enzyme inhibitors, primary screen, biochemical, fluorescence, strain H37Rv; purified M. tuberculosis FBA, fluorescence read-out; inhibition, % at 1 µM; 360,000 tested, 2.3% active; AID 588726, 2011;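 note: 0% = vehicle and 100% = reference inhibitor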
Target sequence (P9WQA3 whole entry, looked up): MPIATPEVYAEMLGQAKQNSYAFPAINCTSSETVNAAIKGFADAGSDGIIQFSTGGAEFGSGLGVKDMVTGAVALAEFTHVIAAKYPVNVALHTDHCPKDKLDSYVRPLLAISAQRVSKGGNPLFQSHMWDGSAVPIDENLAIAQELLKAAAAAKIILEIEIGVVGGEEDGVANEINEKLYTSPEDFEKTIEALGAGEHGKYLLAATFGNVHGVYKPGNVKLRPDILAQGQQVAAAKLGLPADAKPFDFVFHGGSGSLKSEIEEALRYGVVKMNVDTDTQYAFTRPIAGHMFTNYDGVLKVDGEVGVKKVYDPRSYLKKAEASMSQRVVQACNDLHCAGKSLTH
FadD28 FP inh = inhibitors of FadD28 bisubstrate probe binding, primary screen, biochemical, fluorescence polarization, single point. inhibition, % at 12.5 µM. 360,000 tested, 0.22% active. AID 588549, 2011; in the data active = inhibition above about 8.5%, passing the limit was not always enough
Rv3671c inh = Rv3671c serine protease inhibitors, primary screen, biochemical, fluorescence polarization, M. tuberculosis H37Rv; inhibition, % at 5.96 µM; 320,000 tested, 0.048% active; P9WHR9; in the data active = inhibition above about 38%;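 note: extracellular domain of Rv3671c used as enzyme; 0% = enzyme with DMSO and 100% = no enzyme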
UGM FP inh = M. tuberculosis UGM enzyme inhibitors, primary screen, biochemical, fluorescence polarization, single point; inhibition, % at 10 µM; UDP-galactopyranose mutase (Mycobacterium tuberculosis (strain ATCC 25618 / H37Rv)), …; 320,000 tested, 0.06% active; purified UGM, fluorescence polarization probe displacement; AID 504406, 2011; in the data active = inhibition above about 10%, passing the limit was not always enough
GDH-TPI counter-1 = GDH-TPI coupling enzyme inhibitors, primary screen, artefact control for M. tuberculosis FBA inhibitor project, biochemical, absorbance, full deck | 360,000 tested, 1.2% active | inhibition, % at 4.8 µM | GDH-TPI coupled enzyme counterscreen, NADH absorbance | AID 588335, 2011; in the data active = inhibition above about 30%;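 note: 0% = DMSO wells and 100% = wells lacking the enzyme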
Mtb bLac sens = beta-lactam sensitization of Mtb H37Rv, H37Rv. M. tuberculosis H37Rv growth with meropenem, percent inhibition. inhibition, % at 25 µM. 330,000 tested, 0.27% active. AID 434955, 2010; call rule not given here;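 note: growth measured after seven days incubation then overnight dye step; 0% = bacteria only wells and 100% = bacteria with antibiotic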
Mtb FBA confirm = M. tuberculosis aldolase blockers, biochemical, fluorescence, strain H37Rv, confirmation | 5,600 tested, 78% active | purified M. tuberculosis FBA, fluorescence read-out | inhibition, % at 1 µM | shares compounds with FBA Mtb inh;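 note: 0% = vehicle wells and 100% = reference inhibitor wells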
GDH-TPI counter-2 = GDH-TPI coupling enzyme inhibitors, artefact control for M. tuberculosis FBA inhibitor project, biochemical, fluorescence, high throughput; shares compounds with FBA Mtb inh; GDH-TPI coupled enzyme counterscreen; inhibition, % at 1 µM; 5,600 tested, 81% active; in the data active = inhibition above about 10%
GDH-TPI DR = GDH-TPI coupling enzyme inhibitors, dose response, artefact control for M. tuberculosis FBA inhibitor project, biochemical, fluorescence, IC50. shares compounds with FBA Mtb inh. GDH-TPI coupled enzyme assay, artifact counterscreen. IC50, µM. 170 tested, 79% active; call rule not given here
Starred values were filed as active, the others as inactive; · = no result given; + = active, no number. Most compounds without a hit are left out; they make up all but 3.7% or so of the library. Cut-off read from the data, not from the text of the source, unless noted: active = inhibition above about 27%; inactive = the rest.

SMILES	FBA Mtb inh	FadD28 FP inh	Rv3671c inh	UGM FP inh	GDH-TPI counter-1	Mtb bLac sens	Mtb FBA confirm	GDH-TPI counter-2	others
Cc1ccc2c(c1)COc1c3ccc(C(=O)N[C@@H](C)CO)cc3nn1-2	34*	-1	-9	-2	21	14	+	+
CC(=O)NCCNC(=O)C1Cc2c(-c3ccccc3)ccnc2O1 (stereo unspecified)	-1	-2	·	·	2	·	·	·
CCOC(=O)N1CCc2cc(OC)c(OC)c3c2c1cc1cc(OC)c(OC)cc13	38*	-2	·	·	9	·	12	-1	GDH-TPI DR=5.5*
Cc1nn2cc(-c3ccccc3)nc2[nH]c1=O	37*	1	-4	1	21	-12	79*	81*
COc1ccc(NC(=O)CNc2ccc(OC)c(S(=O)(=O)N3CCOCC3)c2)cc1	-2	-3	·	·	-3	·	·	·
COc1ccc(Cc2noc(CN3CCCN(Cc4ccc(F)cc4)CC3)n2)cc1OC	59*	-3	-1	-1	-3	-5	58*	40*
CNC(=O)c1ccc(-c2sc3nc(N4CCOCC4)c4c(c3c2N)CC(C)(C)OC4)o1	41*	-3	1	2	24	1	45*	30*
COc1ccccc1-c1sc2cc3c(cc2c1C#Cc1cncn1C)OCO3	48*	-22	-4	-1	10	97	88*	61*
Nc1cc(OC(=O)c2ccco2)nn1S(=O)(=O)c1ccc(F)cc1	30*	-2	-7	2	-5	4	+	142*
COc1ccc(S(=O)(=O)NCCc2cn3nc(C)c(C)nc3n2)cc1	59*	0	8	1	1	-5	-4	-3
O=C(Nc1ccc(Cl)cc1)Nc1ccccc1C(=O)O	54*	-2	6	-3	2	0	-1	-3
CCCc1nc2oc3c(NCCN(C)C)ncnc3c2c2c1CCCC2	22	-8	-1	-4	6	31	·	·
Cc1cc(OCC(=O)N[C@@H](Cc2c[nH]c3ccccc23)C(=O)O)c2c(C)c(C)c(=O)oc2c1	2	-1	1	1	10	0	·	·
Nc1nc2c(ncn2[C@@H]2O[C@H](CNCc3ccc(Oc4cc(-n5cccn5)ncn4)cc3)[C@@H](O)[C@H]2O)c(=O)[nH]1	0	-2	·	·	·	·	·	·
O=C(N/N=C/c1cccs1)c1ccccn1	-1	0	2	1	23	88	·	·
COc1ccc2oc(=O)c(C(=O)NC(C)c3ccccc3)cc2c1 (stereo unspecified)	44*	-3	-5	2	12	-7	142*	87*
CCCOC(=O)Nc1nc2ccccc2o1	1	1	2	0	10	24	·	·
N#CCC(=O)Nc1ccc(C(=O)OCC(=O)NC(=O)NCc2ccco2)cc1	1	-1	-22	3	1	-9	·	·
CCOc1ccc2[nH]c(C(=O)N/N=C/c3ccccc3OC)cc2c1	6	-2	-33	-1	22	5	·	·
COc1ccc2oc(C(=O)OCC(=O)NCCc3ccc(S(N)(=O)=O)cc3)c(C)c2c1	38*	-1	1	-2	8	-2	+	184*
O=C(Cc1cccs1)N1CCN(c2ccccn2)CC1	29*	1	-2	2	-2	-12	54*	43*
Fc1ccc(Cn2cc(C(=S)N3CCOCC3)c3ccccc32)cc1	0	-3	-2	1	4	2	·	·
Cn1cncc1C#Cc1ccc2cc(C3(O)CCCCC3)oc(=O)c2c1	4	2	2	3	7	0	·	·
O=C(CCN1C(=O)NC2(CCCC2)C1=O)Nc1ccc(-c2nc3ccccc3s2)cc1	40*	-5	-15	·	27	88	174*	119*
CNC(=O)/C(C#N)=C/c1c(N2CCN(c3ccc(OC)cc3)CC2)nc2c(C)cccn2c1=O	37*	-2	12	1	12	-2	+	142*
SMILES	FBA Mtb inh	FadD28 FP inh	Rv3671c inh	UGM FP inh	GDH-TPI counter-1	Mtb bLac sens	Mtb FBA confirm	GDH-TPI counter-2	others
Cc1cc(NC(=O)CSc2nnnn2-c2ccc(C)c(Cl)c2)no1	0	0	-4	2	0	9	·	·
C=CCN(C(=O)CSc1nc2ccsc2c(=O)n1Cc1ccc(C(=O)O)cc1)c1ccccc1	1	-6	·	·	5	·	·	·
Cc1ccc(CNC(=O)CN(C(=O)C2(C)CC(=O)N=C3C=CC=CN32)c2ccc(F)cc2)cc1 (stereo unspecified)	69*	-2	-9	2	9	-3	-2	-5
Fc1ccc(CNc2cnccn2)cc1	71*	0	-3	2	18	-3	-3	-5
C[C@@H]1CCCCCCCCCCC1=O	2	1	1	-1	-1	-3	·	·
COC[C@H]1CCCN1[C@H]1CS(=O)(=O)N[C@@H]1COCc1ccccc1	1	-1	·	·	·	·	·	·
COc1ccc(C(=O)CSc2nc3ccccc3n2CC(=O)c2ccccc2)cc1	5	-3	-9	-1	9	0	·	·
COc1cccc(-c2c(-c3cc(OC)cc(OC)c3)n(C)c3ccc(-c4ccc5[nH]ccc5c4)cc23)c1	42*	-2	1	1	24	-8	+	+
CC1N(C)c2cccc3cccc(c23)N1C	103*	-5	-24	2	3	-6	196*	128*
O=C(NCc1ccncc1)/C(=C\c1ccc(F)cc1)NC(=O)c1ccccc1	45*	-4	3	-4	1	-1	185*	151*
CCCCOc1ncnc2c1[nH]c1ccc(F)cc12	32*	-5	-9	1	-2	11	189*	160*
Cc1cccc2cc(C#N)c(NCCNC(=O)c3ccccc3)nc12	40*	-4	·	·	13	·	+	+
CC1CCCN(S(=O)(=O)c2cccc(-c3cn4cccnc4n3)c2)C1 (stereo unspecified)	75*	-2	8	-3	9	-2	122*	139*
N#Cc1ccc(-c2ccc(OCC(O)CN3CCCCC3)cc2)cc1 (stereo unspecified)	58*	0	-3	-1	7	4	116*	81*
